Potency, activity change, negative = viability loss and activity change, negative = cell killing data for 52 compounds are collected here from PubChem BioAssay (NCATS).

Values joined by “and” are separate entries in the source; they are usually repeats but may differ in a detail not shown here. Equal values may be shown once. Results filed as inconclusive are left out. Where a structure was tested more than once in an assay, its records may differ in their call. Active and inactive are the calls of the source. Calls follow the shape of the dose curve; as a rule, active = well fitted curve in the direction sought with a large enough effect; inconclusive = small, poorly fitted or top-dose-only effect, or another doubt; inactive = no such curve, though single readings can be large; an effect the other way counts as inactive or inconclusive.

Assay [1] in a line: Primary qHTS for inhibitors of nuclear receptor binding SET domain protein 2 (NSD2) in an isogenic RCH-ACV NSD2 p.E1099K mutant (9B) (AID 1645876). The following applies: RCH-ACV NSD2 E1099K (9B) viability, CellTiter-Glo, 72 h; series mostly up to 44.9 µM. On the technique in general: qHTS replaces the single test concentration by a dilution series.
The nature of assay [2]: Primary qHTS for inhibitors of nuclear receptor binding SET domain protein 2 (NSD2) in an RCH-ACV wild type WT cells (2C) (AID 1645877). The following applies: RCH-ACV (leukaemia line) NSD2 WT (2C) viability, CellTiter-Glo, 72 h; series mostly up to 44.9 µM.
% is scaled to controls: 0 for no effect and ±100 for the full control effect; potency is read from the fitted curve at half-maximal effect.
Also: nearly all actives have a fitted effect of over 70% in size.

Regarding `C=C1C(=O)OC2CC(C)C(CCC(C)=O)=CCC12` (centres undefined), the Potency is 18.3 µM (active) in assay [1] and 12.9 µM (active) in assay [2].
The like results for `CCC/C=C\C=C/CCc1cc(O)c([C@@H]2O[C@H](CO)[C@@H](O)[C@H](O)[C@H]2O)c(O)c1C(=O)OC` were, in that order, “inactive” and “inactive”.
Taken in the same sequence, the figures for `O=C(Nc1cnc(Cl)nc1)c1ccc(F)c(F)c1` were “inactive” and “inactive”.
Taken in the same sequence, the figures for `C/C=C(/C)C(=O)O[C@H]1C=C(CO)C(=O)[C@H](OC(=O)/C(C)=C/CO)[C@H]1C(C)C` were 1.79 µM (active) and 1.79 µM (active).
For the compound `Fc1ccc2[nH]ccc2c1-c1nc(N2CCOCC2)c2sc(CN3CCN(CC4CC4)CC3)cc2n1`, the Potency in assay [1] is 205 nM (active) and 3.72 µM (active); in assay [2], 365 nM (active) and 833 nM (active).
With `CC1=CC2/C=C(\C)CCC(O)C(=O)C(O)CC(=O)C23C(=O)NC(CC(C)C)C3C1C` (centres undefined), the figures for the Potency in assay [1] and in assay [2] were 11.2 µM (active) and 6.32 µM (active), respectively.
For `CC1(C)CCC2(C(=O)OC3OC(COC4OC(CO)C(O)C(O)C4O)C(O)C(O)C3O)CCC3(C)C(=CCC4C5(C)CCC(OC6OCC(O)C(O)C6O)C(C)(C)C5CCC43C)C2C1O` (centres undefined), in assay [1], the activity change, negative = viability loss is -12.3% [at 9.23 µM] (inactive). Besides, in assay [2], the activity change, negative = cell killing is -18.7% [at 9.23 µM] (inactive).
With `Cn1sc(=O)n(Cc2ccccc2)c1=O`, the Potency in assay [1] is 7.28 µM (active) and 18.4 µM (active); in assay [2] it was 2.58 µM (active) and 11.6 µM (active).
As to `CNc1nc(Nc2ccc(C(=O)N3CCOCC3)cc2OC)nc2[nH]cc(Cl)c12`, the Potency in assay [1] is 4.09 µM (active); in assay [2], 2.9 µM (active).
With `CCC(C)C1NC(=O)C(Cc2ccccc2)NC(=O)C(CCCCCC(=O)C(O)CO)NC(=O)C2CCCCN2C1=O` (centres undefined), the figures for the Potency in assay [1] and in assay [2] were 6.08 µM (active) and 2.16 µM (active), respectively.
As to `COc1ccccc1C(=O)Nc1cccc(NC(=O)c2cccc(C)c2)c1`, the Potency result in assay [1] and in assay [2] was “inactive” throughout.
With `C=C1C(=O)OC2C1CCC1(C)C(O)CC=C(C)C21` (centres undefined), the Potency in assay [1] was 18.3 µM (active); in assay [2], 16.3 µM (active).
Taken in the same sequence, the figures for `CC(=O)OC1C(O)CC2(C)C(CCC3(C)C2CC=C2C4C5(CCC(CO[C@@H]6O[C@H](CO)[C@@H](O)[C@H](O)[C@H]6O)(OC5=O)C4(C)O)C(O)CC23C)C1(C)C` (some centres undefined) were “inactive” and “inactive”.
On to `O=c1cc(OCc2ccc(F)cc2)ccn1-c1ccc(OCCN2CCCC2)cc1`, for which the Potency in assay [1] is 23 µM (active); in assay [2], 8.17 µM (active).
Taken in the same sequence, the figures for `C=C1/C(=C/C=C2\CCC[C@]3(C)[C@@H]([C@H](C)CC[C@@H](O)C(C)(C)O)CC[C@@H]23)C[C@@H](O)C[C@@H]1O` were 18.3 µM (active) and 10.3 µM (active).
The like results for `Nc1nc(NC2CC2)cc(-c2cccc(Cl)c2Cl)n1` were, in that order, 4.59 µM (active) and 2.58 µM (active).
The like results for `CC(=O)O[C@@H]1CC[C@@]2(C)C(CC[C@]3(C)C2[C@H](O)C=C2[C@H]4[C@@H](C)[C@H](C)CC[C@]4(C)CC[C@]23C)[C@@]1(C)C(=O)O` (some centres undefined) were, in that order, “inactive” and “inactive”.
On to `CCOc1cc(C(C)(C)C)ccc1C1=NC(C)(c2ccc(Cl)cc2)C(C)(c2ccc(Cl)cc2)N1C(=O)N1CCN(CCCS(C)(=O)=O)CC1` (centres undefined), for which the Potency was 0.817 µM (active) in assay [1] and 0.258 µM (active) in assay [2].
The like results for `C=CC(C)(C)C12CC3C(=O)N4C(CC5(C(C)(C)C=C)c6ccccc6NC45)C(=O)N3C1Nc1ccccc12` (centres undefined) were, in that order, “inactive” and “inactive”.
Take `COc1cc(/C=C/C(=O)NCCn2c(C(F)(F)F)cc3ccccc32)cc(OC)c1OC`: the Potency entry in assay [1] and in assay [2] was “inactive” throughout.
Consider `C=C(C)C(=O)O[C@H]1/C(C=O)=C\CC/C(CO)=C/[C@H]2OC(=O)C(=C)[C@@H]2[C@@H]1OC`, for which the Potency in assay [1] was 11.3 µM (active); in assay [2], 2.53 µM (active).
The like results for `C[C@@H]1O[C@@H](O[C@H]2[C@H](OC(=O)[C@]34CCC(C)(C)C[C@H]3C3=CCC5[C@@]6(C)C[C@H](O)[C@H](O[C@@H]7O[C@H](CO)[C@@H](O)[C@H](O)[C@H]7O)[C@](CO)(C(=O)O)C6CC[C@@]5(C)[C@]3(C)C[C@H]4O)OC[C@H](O)[C@@H]2O)[C@H](O)[C@H](O)[C@H]1O[C@@H]1OC[C@@H](O)[C@H](O[C@@H]2OC[C@](O)(CO)[C@H]2O)[C@H]1O` (some centres undefined) were, in that order, 0.772 µM (active) and 0.547 µM (active).
The like results for `Cc1sc2c(c1C)C(c1ccc(Cl)cc1)=N[C@H](CC(=O)NCCCCNC(=O)COc1cccc3c1C(=O)N([C@H]1CCC(=O)NC1=O)C3=O)c1nnc(C)n1-2` were, in that order, 0.23 µM (active) and 0.129 µM (active).
Taken in the same sequence, the figures for `O=C(CN1C2=NCCN2c2ccccc21)c1ccc(-c2ccccc2)cc1` were 11.5 µM (active) and 6.49 µM (active).
With `CC(=O)Nc1nc(C)c(-c2nc(N3CCCC(O)C3)no2)s1` (centres undefined), the Potency in assay [1] was 0.916 µM (active); in assay [2], 1.15 µM (active).
The like results for `C=C1C(=O)OC2/C=C(\CO)CC/C=C(\C=O)C(O)C(OC(=O)C(C)CC)C12` (centres undefined) were, in that order, 5.67 µM (active) and 2.01 µM (active).
Taken in the same sequence, the figures for `COc1cc(S(C)(=O)=O)ccc1Nc1nc2ccc(-c3ccc(NC(=O)[C@H](C)c4ccc(F)cc4)cc3)cn2n1` were 0.742 µM (active) and 0.417 µM (active).
On to `CC(=O)O[C@@H]1CC[C@@]2(C)[C@H](CC[C@@H]3[C@@H]2C[C@H](OC(C)=O)[C@]2(C)[C@@H](C(C)=O)CC[C@@H]32)C1`, for which the Potency in assay [1] and in assay [2] was 23 µM (active) throughout.
On to `C=C1C(=O)O[C@@H]2[C@H]3C(C)=CC(=O)C3=C(C)CC[C@@H]12`, for which the results for the Potency in assay [1] and in assay [2] were 2.9 µM (active) and 2.05 µM (active), respectively.
Taken in the same sequence, the figures for `C=C(C)C(=O)O[C@H]1[C@H]2C(=C)C(=O)O[C@@H]2/C=C(\CO)CC/C=C(/C=O)[C@@H]1O` were 12.7 µM (active) and 4.5 µM (active).
The like results for `Fc1ccc(CN2CCC(Nc3ccc(C(F)(F)F)nn3)CC2)cc1F` were, in that order, “inactive” and “inactive”.
Taken in the same sequence, the figures for `C=C1C(=O)O[C@H]2/C=C(/C)[C@@H](OC(C)=O)C/C=C(\C)C[C@@H](OC(=O)/C(=C/C)COC(=O)/C(=C/C)CO)[C@@H]12` were 1.78 µM (active) and 1.12 µM (active).
Consider `CC(O)(C(=O)C1CC1(CO)COC1OC(CO)C(O)C(O)C1O)C1C(O)CC2C3CC=C4CC(O)CC(O)C4(C)C3C(O)CC21C` (centres undefined), for which the Potency in assay [1] is 0.342 µM (active); in assay [2] it was 0.383 µM (active).
`COc1ccc(Cl)c(Nc2ncnc3cc(OCC4CCN(C)CC4)c(OC)cc23)c1`: the Potency in assay [1] and in assay [2] was 13.2 µM (active) throughout.
In the case of `COC(=O)C1=COC(O[C@@H]2O[C@H](CO[C@@H]3O[C@H](COC(=O)/C=C\c4ccc(O)cc4)[C@@H](O)[C@H](O)[C@H]3O)[C@@H](O)[C@H](O)[C@H]2O)C2C(CO)=CCC12` (some centres undefined), the Potency result in assay [1] and in assay [2] was “inactive” each time.
As to `COC1CC(=O)C23C(=O)NC(Cc4c[nH]c5ccccc45)C2C(C)C2(C)OC2C3/C=C/CC(C)CC1O` (centres undefined), the Potency in assay [1] was 3.17 µM (active); in assay [2], 2.52 µM (active).
`COc1cc(CCC2=NN=C(NC(=O)c3ccc(N4C[C@@H](C)N[C@@H](C)C4)cc3)C2)cc(OC)c1`: the Potency in assay [1] and in assay [2] was 5.78 µM (active) throughout.
For the compound `CC1CCCC[C@H]2C(=O)C=C[C@H](O)[C@@H]2CC(=O)O1` (some centres undefined), the Potency is 3.25 µM (active) in assay [1] and 2.05 µM (active) in assay [2].
Taken in the same sequence, the figures for `CC(C)C[C@@H](N)C(=O)N[C@H]1C(=O)N[C@@H](CC(N)=O)C(=O)N[C@H]2C(=O)N[C@H]3C(=O)N[C@H](C(=O)N[C@H](C(=O)O)c4cc(O)cc(O)c4-c4cc3ccc4O)[C@H](O)c3ccc(c(Cl)c3)Oc3cc2cc(c3O[C@@H]2O[C@H](CO)[C@@H](O)[C@H](O)[C@H]2O[C@H]2C[C@](C)(N)[C@H](O)[C@H](C)O2)Oc2ccc(cc2Cl)[C@H]1O` were “inactive” and “inactive”.
Taken in the same sequence, the figures for `CC1(C)CC[C@]2(C(=O)O)CC[C@]3(C)C(=CCC4[C@@]5(C)C[C@@H](O)[C@H](O)C(CO)(CO)C5CC[C@]43C)C2[C@@H]1O` (some centres undefined) were 8.93 µM (active) and 8.93 µM (active).
Taken in the same sequence, the figures for `COc1cc(C(C)C)c(Oc2cnc(N)nc2N)cc1I` were 16.3 µM (active) and 16.3 µM (active).
In the case of `COC1CC(O[C@H]2CC[C@]3(C)C4CC[C@@]5(C)C(=O)[C@]4(CC[C@@H]3C2)CC[C@@H]5C2=CC(=O)OC2)OC(C)C1OC1OC(COC2OC(CO)C(O)C(O)C2O)C(O)C(O)C1O` (some centres undefined), the Potency in assay [1] is 1.54 µM (active); in assay [2] it was 2.75 µM (active).
In the case of `C[C@@H]1COCCN1c1cc(=O)n2c(n1)N(Cc1cncc(Cl)c1)[C@H](C(F)(F)F)CC2`, the Potency was 6.51 µM (active) in assay [1]; 6.51 µM (active) and inactive in assay [2].
As to `O=C(Nc1nnc(-c2ccc3c(c2)OCCO3)o1)C1CCCCC1`, the Potency result in assay [1] and in assay [2] was “inactive” in each case.
As to `Cc1cn(CCN2CCN(c3ccccc3-c3cc(C#N)cc(C(=O)NCCCN4CCCC4)c3)CC2)c2ccccc12`, the Potency in assay [1] was 6.49 µM (active) and 6.61 µM (active); in assay [2], 5.78 µM (active) and 6.61 µM (active).
Turning to `NC(=O)c1cnc(N[C@@H]2CCCC[C@@H]2N)nc1Nc1cccc(-n2nccn2)c1`, the Potency in assay [1] and in assay [2] was 1.32 µM (active) throughout.
Turning to `Cc1c[nH]c2ncnc(N3CCC(CN)(C(=O)Nc4cccc(OC(=O)N(C)C)c4)CC3)c12`, the Potency in assay [1] was 9.34 µM (active) and 7.42 µM (active); in assay [2] it was 10.5 µM (active) and 11.8 µM (active).
Turning to `C=C1C(=O)O[C@H]2C1CCC(C)=C1C(=O)C=C(C)[C@@]12O` (some centres undefined), the Potency in assay [1] was 20.5 µM (active); in assay [2], 12.9 µM (active).
As for `COc1ccnc(CS(=O)c2nc3cc(OC(F)F)ccc3[nH]2)c1OC` (centres undefined), the Potency entry in assay [1] and in assay [2] was “inactive” throughout.
`C[C@H](Nc1cc2c(-c3ccc4c(c3)OCO4)noc2cn1)c1ccccc1`: the Potency entry in assay [1] and in assay [2] was “inactive” in each case.
Consider `C/C=C(\C)C(=O)OC1C[C@@]2(COC(C)=O)O[C@H]2/C=C\[C@@]2(C)O[C@@H]2[C@H]2OC(=O)C(COC(C)=O)=C12` (some centres undefined), for which the Potency in assay [1] is 8.93 µM (active); in assay [2] it was 5.63 µM (active).
In the case of `C[C@H](CN(C)C)Oc1nc(Nc2cc3cccc(Cl)c3cn2)cnc1C#N`, the Potency in assay [1] was 459 nM (active) and 934 nM (active); in assay [2], 409 nM (active) and 934 nM (active).
